Some test systems named below: SK-MEL-2 melanoma; SN12C renal; UO-31 renal; TK-10 renal; ACHN renal; CAKI-1 renal; A498 renal; CCRF-CEM leukemia; MOLT-4 leukemia.
Holding throughout (assay): NCI-60 one-dose screen, 48 h (100 = growth as untreated, 0 = no growth, -100 = all killed)
Holding throughout (conditions): 10 µM unless noted

This is part of a sample that, as a whole, favours compounds with a hit. Of some 83,000 tested, about 20% had one in any assay.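 Single-concentration screen, 48 h exposure, 96-well plates. Endpoint: percent growth. Below 10 = active.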 Unmarked numbers belong to inactive results. Calls of active or inactive are those of the source.

As for `N#Cc1c(-c2ccc(Cl)cc2)nc(NN=Cc2cccc(O)c2)nc1N1CCOCC1`, the growth with SK-MEL-2 melanoma is 91.5%; in the assay with SN12C renal, 78.3%; in the assay on UO-31 renal, 35.7%; in the assay on TK-10 renal it was 79%; in the assay with ACHN renal it was 60.9%; with CAKI-1 renal, 60.5%. Further, the growth with A498 renal was 75.1%; in the assay on CCRF-CEM leukemia, 36.2%; in the assay on MOLT-4 leukemia it was 39.8%.
Consider `CC(C)c1ccc(NC(=O)Nc2ccc(NC(=O)CCCC(=O)NOCc3ccccc3)cc2)cc1`, for which the growth in the assay on SK-MEL-2 melanoma was 87.7%; in the assay with SN12C renal it was 92.8%; in the assay with UO-31 renal, 85%; with TK-10 renal it was 103%; with ACHN renal, 87.4%; in the assay with CAKI-1 renal, 87.9%. Further, the growth in the assay on A498 renal is 96.4%; in the assay with CCRF-CEM leukemia, 75.1%; in the assay on MOLT-4 leukemia, 71.1%.
Regarding `CCN(CC)c1nc(SCc2ccccc2Cl)ncc1C`, the growth is 118% in the assay with SK-MEL-2 melanoma; 96.7% in the assay on SN12C renal; 102% with UO-31 renal; 117% in the assay with TK-10 renal; 108% in the assay on ACHN renal; 88.8% in the assay on CAKI-1 renal. The growth was 91.2% with A498 renal, 92.7% in the assay on CCRF-CEM leukemia and 105% in the assay with MOLT-4 leukemia.
In the case of `C=C(C)[C@@H]1CC[C@]2(C)[C@H](CC=C3[C@@H]4[C@H](C)[C@@H](C)CC[C@]4(CO)CC[C@]32C)[C@@]1(C)CCCN`, the growth with SK-MEL-2 melanoma is -24.7% (active); with SN12C renal, -4.38% (active); in the assay on UO-31 renal, 34.1%; in the assay on TK-10 renal it was -68.3% (active); in the assay with ACHN renal, 63.4%; in the assay on CAKI-1 renal it was 22.4%. The growth was 72.5% in the assay on A498 renal, 0.722% (active) in the assay with CCRF-CEM leukemia and -10.6% (active) in the assay with MOLT-4 leukemia.
Consider `COc1ccc(C2=Nc3c/c(=C\c4c(O)[nH]c5ccc(Cl)cc45)ccc3=N2)cc1`, for which the growth in the assay with SK-MEL-2 melanoma was 20.1%; with SN12C renal, 73.4%; in the assay with UO-31 renal it was 59%; in the assay on TK-10 renal, 82.5%; in the assay on ACHN renal, 70.1%; in the assay with CAKI-1 renal, 51.3%. Further, the growth is 25.9% with A498 renal, 8.54% (active) with CCRF-CEM leukemia and 19.9% in the assay with MOLT-4 leukemia.
For the molecule `COc1ccc(/C=C2\COc3ccc(O)c(O)c3C2=O)cc1`, the growth was 57.4% with SK-MEL-2 melanoma; -39.1% (active) in the assay with SN12C renal; -86.3% (active) in the assay on UO-31 renal; 7.43% (active) in the assay on TK-10 renal; -42% (active) with ACHN renal; 2.2% (active) in the assay on CAKI-1 renal. Further, the growth in the assay on A498 renal was 24.4%; in the assay with CCRF-CEM leukemia, 7.73% (active); with MOLT-4 leukemia, 3.83% (active).
For `CCOC(=O)c1cn2ncnc(Oc3ccc(NC(=O)NC4CCCCC4)c(Cl)c3)c2c1C`, the growth was 103% in the assay with SK-MEL-2 melanoma; 72.8% with SN12C renal; 79% in the assay with UO-31 renal; 111% with TK-10 renal; 61.5% in the assay on ACHN renal; 85% in the assay on CAKI-1 renal. Moreover, the growth with A498 renal is 76.5%; in the assay with CCRF-CEM leukemia, 69.8%; with MOLT-4 leukemia, 75.1%.
Take `CN[C@]12CC3(C=CC(=O)C=C3)O[C@@]1(Cc1ccc(OC)cc1)N(C)C(=O)N2`: the growth with SK-MEL-2 melanoma was 70.7%; in the assay on SN12C renal, 4.44% (active); with UO-31 renal it was 48.7%; with TK-10 renal it was 24.1%; in the assay on ACHN renal, -86.3% (active); in the assay with CAKI-1 renal, 16%. Further, the growth is 97% in the assay with A498 renal, 6.3% (active) in the assay on CCRF-CEM leukemia and 28% in the assay on MOLT-4 leukemia.
Take `Fc1cc(F)cc(C(c2c[nH]c3ccccc23)c2c[nH]c3ccccc23)c1`: the growth in the assay on SK-MEL-2 melanoma was 58.8%; in the assay with SN12C renal, 95.7%; in the assay on UO-31 renal, 52.9%; in the assay on TK-10 renal it was 144%; in the assay on ACHN renal, 87.7%; in the assay with CAKI-1 renal it was 90.9%. Besides, the growth is 71.7% in the assay with A498 renal, 89.1% with CCRF-CEM leukemia and 81.8% in the assay with MOLT-4 leukemia.
Regarding `CCOC(=O)c1cc2c(=O)oc3ccccc3c2oc1=O`, the growth is 78.1% in the assay on SK-MEL-2 melanoma; 98.3% in the assay on SN12C renal; 82.7% with UO-31 renal; 98.6% in the assay with TK-10 renal; 89.8% with ACHN renal; 111% in the assay on CAKI-1 renal. The growth in the assay on A498 renal is 106%; in the assay with CCRF-CEM leukemia, 88.5%; with MOLT-4 leukemia it was 87.1%.
On to `CN1CCN(c2ccc(C(=O)Nc3cccc(C#Cc4cccc5[nH]nc(N)c45)c3)cc2C(F)(F)F)CC1`, for which the growth is 27.7% in the assay with SK-MEL-2 melanoma; 3.37% (active) with SN12C renal; -62% (active) with UO-31 renal; -30.2% (active) with TK-10 renal; -46.2% (active) with ACHN renal; -96.2% (active) in the assay on CAKI-1 renal. Further, the growth was 5.93% (active) in the assay with A498 renal, -25.3% (active) in the assay on CCRF-CEM leukemia and -56.3% (active) in the assay with MOLT-4 leukemia.
`CC(C)=NNc1ccccn1`: the growth was 83.2% in the assay on SK-MEL-2 melanoma; 45.4% with SN12C renal; 29.5% with UO-31 renal; 39% with TK-10 renal; 27.9% in the assay with ACHN renal; 29.1% with CAKI-1 renal. Further, the growth is 78.1% in the assay with A498 renal, 26.8% with CCRF-CEM leukemia and 25.4% with MOLT-4 leukemia.
Take `CCN(CC)c1ccc(/C=C/C(=O)c2ccc(Nc3nc(Nc4ccccc4)nc(Nc4ccccc4)n3)cc2)cc1`: the growth in the assay on SK-MEL-2 melanoma was 27.9%; with SN12C renal, 74%; in the assay on UO-31 renal, 23.9%; with TK-10 renal it was 59.3%; in the assay on ACHN renal, 49.1%; with CAKI-1 renal, 44%. The growth with A498 renal is 30.3%; in the assay on CCRF-CEM leukemia it was 5.63% (active); in the assay on MOLT-4 leukemia it was 22.6%.
As to `C#Cc1ccc(NC(=O)c2ccc(/C=C/C(=O)c3nccn3C)cc2)cc1`, the growth in the assay with SK-MEL-2 melanoma was -30.4% (active); in the assay on SN12C renal, -37.5% (active); in the assay with UO-31 renal, -98.8% (active); in the assay on TK-10 renal it was -2.59% (active); with ACHN renal, -72.1% (active); in the assay on CAKI-1 renal, -81.6% (active). In addition, the growth in the assay with A498 renal was -70.3% (active); in the assay with CCRF-CEM leukemia it was -9.16% (active); in the assay on MOLT-4 leukemia, -10% (active).
`CCCC(=O)NC(c1ccc2c(c1)OCO2)c1ccc2cccnc2c1O` (stereo unspecified): the growth with SK-MEL-2 melanoma is 46%; with SN12C renal, 23.9%; with UO-31 renal it was -23.2% (active); with TK-10 renal it was 25.8%; in the assay with ACHN renal it was 5.12% (active); in the assay on CAKI-1 renal, 6.21% (active). The growth with A498 renal was 12.9%; in the assay on CCRF-CEM leukemia, 4.72% (active); in the assay with MOLT-4 leukemia, 2.22% (active).
In the case of `OCCNCCCOc1ccc2ncnc(Nc3ccc(Oc4cccc(C(F)(F)F)c4)c(Cl)c3)c2c1`, the growth with SK-MEL-2 melanoma was 73.5%; in the assay on SN12C renal, 58.1%; in the assay on UO-31 renal, 26%; in the assay on TK-10 renal, 49%; in the assay with ACHN renal it was -45.4% (active); with CAKI-1 renal, 9.01% (active). For the same molecule, the figures for the growth in the assay with A498 renal, with CCRF-CEM leukemia and with MOLT-4 leukemia were 58.8%, 6.8% (active) and 1.07% (active), respectively.
As for `CCNc1cc(-c2cccc(OC(F)(F)F)c2)nc2ccc(N3CCCC3)cc12`, the growth is 6.05% (active) in the assay on SK-MEL-2 melanoma; 9.26% (active) in the assay with SN12C renal; 5.13% (active) with UO-31 renal; 35.5% in the assay with TK-10 renal; -12.7% (active) with ACHN renal; 30.6% in the assay on CAKI-1 renal. In addition, the growth in the assay on A498 renal was 58.9%; in the assay on CCRF-CEM leukemia it was 13.4%; in the assay with MOLT-4 leukemia it was 2.48% (active).
With `Cc1ccc(-c2nc3nc(-c4ccccc4)nc(N4CCNCC4)c3o2)cc1`, the growth is -92.7% (active) in the assay on SK-MEL-2 melanoma; -78.3% (active) in the assay with SN12C renal; -91.8% (active) in the assay on UO-31 renal; -96.5% (active) in the assay on TK-10 renal; -97.2% (active) in the assay with ACHN renal; -99% (active) with CAKI-1 renal. Also, the growth was -88.7% (active) in the assay with A498 renal, -69.3% (active) with CCRF-CEM leukemia and -69.2% (active) with MOLT-4 leukemia.
For `CC1(c2ccccc2O)NN=C(/N=C/c2cccc([N+](=O)[O-])c2)N1C(Cc1c[nH]c2ccccc12)C(=O)O` (stereo unspecified), the growth was 87.8% in the assay on SK-MEL-2 melanoma; 94.2% in the assay on SN12C renal; 70.8% with UO-31 renal; 141% in the assay with TK-10 renal; 91.1% in the assay on ACHN renal; 93.7% in the assay on CAKI-1 renal. Also, the growth in the assay with A498 renal was 90.9%; in the assay on CCRF-CEM leukemia it was 81.9%; with MOLT-4 leukemia, 92.5%.
